Cy5 interf NS3h – Cy5 fluorescence quenchers or enhancers, artefact control for HCV NS3 helicase inhibitor project, biochemical, ChemBridge library, Cy5 readout. Cy5-dT15 DNA with NS3h, fluorescence interference; actives lie on both sides; signal over control mean, under 1 quenches. fluorescence interference ratio at 100 µM. 6% of 16,000 active. AID 720488, 2013;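 active = compound fluorescence over control fluorescence at most 0.8, a quencher, or at least a set upper limit, an enhancer; inactive = ratio between 0.8 and the set upper limit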
HCV NS3h FP – HCV NS3 helicase inhibitors, primary screen, biochemical, fluorescence polarization, ChemBridge library; NS3h Cy5-dT15 DNA binding; inhibition, % at 100 µM; 1.6% of 16,000 active;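 active = inhibition above the average over every tested compound plus 3 SD, cut at about 40% in these data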
The depositor's hits bear a star. Rows were chosen to be rich in hits. Some 6.8% of all compounds tested hit in one or more screens of this group.

Results for Cc1cc(/C=C2\C(=O)NC(=S)N(c3ccc(Br)cc3)C2=O)c(C)n1C ?
Cy5 interf NS3h: 1.2; HCV NS3h FP: 33

Results for CSc1ccc(S(=O)(=O)N(CC(=O)Nc2ccc(C)cc2C)c2ccc(C)cc2)cc1 ?
Cy5 interf NS3h: 1; HCV NS3h FP: 8

How did COCCNC(=O)c1ccc([N+](=O)[O-])cc1 do in these assays?
Cy5 interf NS3h: 0.72*; HCV NS3h FP: 4

What do the screens show for `COc1cc(/C=C2\SC(=S)N(c3ccc(C)cc3C)C2=O)cc(Br)c1O`?
Cy5 interf NS3h: 0.98; HCV NS3h FP: 8

Results for Cc1ccc(NC2=CC(c3ccccc3[N+](=O)[O-])N(c3ccc(C)cc3)C2=O)cc1 (stereo unspecified) ?
Cy5 interf NS3h: 1; HCV NS3h FP: -9

How did O=[N+]([O-])c1ccc2c(c1)S(=O)(=O)N=C2Nc1cccc(Cl)c1 do in these assays?
Cy5 interf NS3h: 0.73*; HCV NS3h FP: -10

Results for Cc1ccc([N+](=O)[O-])cc1-c1ccc(/C=C2\C(=O)NC(=O)N(c3ccc(Cl)cc3)C2=O)o1 ?
Cy5 interf NS3h: 1.3*; HCV NS3h FP: 9

What do the screens show for `COc1ccc(OC)c(/C=C2\C(=O)NN(c3ccc(Cl)c(Cl)c3)C2=O)c1`?
Cy5 interf NS3h: 0.94; HCV NS3h FP: 4

How did Cc1ccc(/C=C/C(=O)Nc2ccc(Cl)cc2Cl)o1 do in these assays?
Cy5 interf NS3h: 0.92; HCV NS3h FP: 26

Results for CCCC(=O)NS(=O)(=O)c1ccc(NS(=O)(=O)c2ccc(C)cc2)cc1 ?
Cy5 interf NS3h: 1; HCV NS3h FP: -1

What do the screens show for `Cc1ccc(N2C(=O)/C(=C/c3ccc(OCc4cccc(C(=O)O)c4)cc3)C(=O)NC2=S)cc1`?
Cy5 interf NS3h: 1.1; HCV NS3h FP: 28

How did O=[N+]([O-])c1cc(NS(=O)(=O)Cc2ccccc2)ccc1F do in these assays?
Cy5 interf NS3h: 0.63*; HCV NS3h FP: -2

Results for O=C1/C(=C\c2cccc([N+](=O)[O-])c2)SC(=S)N1c1cccc(C(F)(F)F)c1 ?
Cy5 interf NS3h: 0.97; HCV NS3h FP: 34

What do the screens show for `COc1ccc(NC(=O)c2ccc(CN3CCN(Cc4ccccc4)CC3)cc2)c(OC)c1`?
Cy5 interf NS3h: 0.96; HCV NS3h FP: 1

Results for CN(Cc1ccccc1)C(=O)c1nn2c(C(F)(F)F)cc(-c3ccccc3)nc2c1Cl ?
Cy5 interf NS3h: 0.61*; HCV NS3h FP: 8

Results for O=c1c2c(nc3cc(-c4cccc(F)c4)[nH]n13)CCCC2 ?
Cy5 interf NS3h: 1.1; HCV NS3h FP: 10

Results for COc1ccc(C2CC(C(F)(F)F)n3nc(C(=O)O)cc3N2)cc1OC (stereo unspecified) ?
Cy5 interf NS3h: 0.65*; HCV NS3h FP: -1

What do the screens show for `O=C(/C=C/c1cccc([N+](=O)[O-])c1)Nc1ccc2oc(-c3ccccc3F)nc2c1`?
Cy5 interf NS3h: 0.78*; HCV NS3h FP: -4

Results for O=C1NC(=S)N(c2ccccc2F)C(=O)/C1=C/c1ccc(OCc2cccc(C(=O)O)c2)cc1 ?
Cy5 interf NS3h: 1; HCV NS3h FP: 50*

How did Cc1ccc(OCC(=O)Nc2ccc(O)c(-c3nc4cc(C)c(C)cc4o3)c2)cc1C do in these assays?
Cy5 interf NS3h: 1.1; HCV NS3h FP: 15

What do the screens show for `COC(=O)c1cc(N2C(=O)C3C4C=CC(C5CC45)C3C2=O)ccc1Cl` (stereo unspecified)?
Cy5 interf NS3h: 0.69*; HCV NS3h FP: 8

How did COc1ccc(OC)c(/C=C2/SC(=S)N(CNc3cccc(Cl)c3)C2=O)c1 do in these assays?
Cy5 interf NS3h: 0.6*; HCV NS3h FP: 22

Results for COCCNC(=O)Nc1ccc2nccnc2c1 ?
Cy5 interf NS3h: 1; HCV NS3h FP: 3

What do the screens show for `Cc1ccc2cccc(OC(=O)c3ccc(Br)o3)c2n1`?
Cy5 interf NS3h: 1; HCV NS3h FP: 1

What do the screens show for `COc1ccc(NC(=O)COc2ccc(Cl)cc2)cc1`?
Cy5 interf NS3h: 1.1; HCV NS3h FP: 20

Results for O=C(c1ccccc1O)N1N=C(c2ccc(Br)cc2)CC1(O)C(F)(F)F (stereo unspecified) ?
Cy5 interf NS3h: 0.92; HCV NS3h FP: 5

How did O=c1[nH]c(=O)n(Cc2ccccc2)c(O)c1C=C1C=CC=N1 do in these assays?
Cy5 interf NS3h: 0.77*; HCV NS3h FP: 11

What do the screens show for `COc1ccc(C2CC(C(F)(F)F)n3nc(C(=O)NCc4cccs4)cc3N2)cc1OC` (stereo unspecified)?
Cy5 interf NS3h: 0.91; HCV NS3h FP: -3

What do the screens show for `CN(C)c1ccc(/C=N\N2C(=O)C3C(C2=O)C2C=CC3C23CC3)cc1Br` (stereo unspecified)?
Cy5 interf NS3h: 0.93; HCV NS3h FP: 12

How did O=C(COc1ccccc1)C(=C(O)c1ccccc1)c1nc2ccccc2[nH]1 do in these assays?
Cy5 interf NS3h: 1.4*; HCV NS3h FP: -23

Results for O=C(OCc1ccccc1)Sc1nnc(-c2ccc(Br)cc2)o1 ?
Cy5 interf NS3h: 0.78*; HCV NS3h FP: 14

What do the screens show for `O=C(N/N=C\c1cccc(Br)c1)C(Oc1ccccc1)Oc1ccccc1`?
Cy5 interf NS3h: 0.78*; HCV NS3h FP: 9

How did O=C(/C=C/c1ccccc1)c1ccc([N+](=O)[O-])cc1 do in these assays?
Cy5 interf NS3h: 0.92; HCV NS3h FP: -8

How did O=C1NC(=O)N(c2ccccc2)C(=O)/C1=C\c1ccccc1OCc1ccccc1F do in these assays?
Cy5 interf NS3h: 1; HCV NS3h FP: 22

How did CC1(C)C(c2cccs2)=[N+]([O-])C2(CCCCC/C2=N/NC(N)=S)N1O (stereo unspecified) do in these assays?
Cy5 interf NS3h: 1; HCV NS3h FP: 0

How did Cc1cc([N+](=O)[O-])ccc1-c1ccc(C(=O)Nc2ccc(Cl)cn2)o1 do in these assays?
Cy5 interf NS3h: 0.77*; HCV NS3h FP: -14

Results for COC(=O)c1cc(NC(=O)c2cccc(OCc3ccccc3)c2)cc(C(=O)OC)c1 ?
Cy5 interf NS3h: 1.2*; HCV NS3h FP: 3

Results for N/C(Cc1ccc([N+](=O)[O-])cc1)=N/OC(=O)c1cccc(I)c1 ?
Cy5 interf NS3h: 1.1; HCV NS3h FP: 14

What do the screens show for `CS(=O)(=O)N1CCN(C(=O)COc2ccccc2)CC1`?
Cy5 interf NS3h: 1.1; HCV NS3h FP: 5

How did CCCNC(=O)c1cc2nc(-c3ccc(OC)cc3)cc(C(F)(F)F)n2n1 do in these assays?
Cy5 interf NS3h: 0.91; HCV NS3h FP: 12

What do the screens show for `Cc1sc(NC(=O)c2ccc(F)cc2)c(C(=O)O)c1C`?
Cy5 interf NS3h: 0.7*; HCV NS3h FP: 14

Results for O=C(NCCO)C1COc2ccccc2O1 (stereo unspecified) ?
Cy5 interf NS3h: 0.94; HCV NS3h FP: 1

Results for COc1ccc(C(=O)Nc2cc(C)nc3ccccc23)cc1OC ?
Cy5 interf NS3h: 0.94; HCV NS3h FP: 1

How did O=C(COc1ccc2ccccc2c1)NC1C2CC3CC(C2)CC1C3 (stereo unspecified) do in these assays?
Cy5 interf NS3h: 0.99; HCV NS3h FP: 16

What do the screens show for `O=C(CN1C(=O)/C(=C/c2cccc(Br)c2)SC1=S)Nc1cccc(C(=O)O)c1`?
Cy5 interf NS3h: 0.76*; HCV NS3h FP: 39

Results for O=C1C(Cl)=CC(=NS(=O)(=O)c2ccc(Cl)cc2)c2ccccc21 ?
Cy5 interf NS3h: 0.87; HCV NS3h FP: -4

What do the screens show for `CCOC(=O)c1c(NC(C)=O)sc(I)c1-c1ccccc1`?
Cy5 interf NS3h: 0.86; HCV NS3h FP: -2

How did CCOC(=O)C1=C(N)Oc2ccc3ccccc3c2C1c1cccc(Cl)c1 (stereo unspecified) do in these assays?
Cy5 interf NS3h: 0.99; HCV NS3h FP: -12
